Assay results as given in PubChem BioAssay.
The list shows a part of the results. Calls of active or inactive are those of the source.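 Rule for the calls, unless noted: active = mean inhibition above about 50% in the one-dose retest (limit read from the data); inactive = the rest.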

What was measured:
[1] = target: Sentrin-specific protease 8 (Homo sapiens) (UniProt Q96LD8); assay: SENP8 protease inhibitors, retest, confirmation, biochemical, luminescence, single concentration (AID 488912;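 active = mean inhibition across replicates above about 50%, limit read from the data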); settings: Recombinant SENP8, Z-RLRGG-aminoluciferin luminescence, 60 min; at 12.5 µM; active compounds read high
Sequence of Sentrin-specific protease 8 (Homo sapiens) (Q96LD8 whole entry, looked up): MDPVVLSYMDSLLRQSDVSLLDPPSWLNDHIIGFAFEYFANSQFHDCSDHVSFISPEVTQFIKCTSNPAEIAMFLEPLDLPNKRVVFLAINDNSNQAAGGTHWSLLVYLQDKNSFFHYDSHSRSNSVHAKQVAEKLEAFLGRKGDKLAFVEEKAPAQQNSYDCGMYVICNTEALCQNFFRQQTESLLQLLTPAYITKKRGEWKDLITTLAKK

[2] = target: Sentrin-specific protease 6 (Homo sapiens) (UniProt Q9GZR1); assay: SENP6 protease inhibitors, confirmation, biochemical, luminescence, single concentration (AID 488915); settings: recombinant SENP6, Z-RLRGG-aminoluciferin luminescence; at 12.5 µM; active compounds read high
Sequence of Sentrin-specific protease 6 (Homo sapiens) (Q9GZR1 628-1112 limits assumed): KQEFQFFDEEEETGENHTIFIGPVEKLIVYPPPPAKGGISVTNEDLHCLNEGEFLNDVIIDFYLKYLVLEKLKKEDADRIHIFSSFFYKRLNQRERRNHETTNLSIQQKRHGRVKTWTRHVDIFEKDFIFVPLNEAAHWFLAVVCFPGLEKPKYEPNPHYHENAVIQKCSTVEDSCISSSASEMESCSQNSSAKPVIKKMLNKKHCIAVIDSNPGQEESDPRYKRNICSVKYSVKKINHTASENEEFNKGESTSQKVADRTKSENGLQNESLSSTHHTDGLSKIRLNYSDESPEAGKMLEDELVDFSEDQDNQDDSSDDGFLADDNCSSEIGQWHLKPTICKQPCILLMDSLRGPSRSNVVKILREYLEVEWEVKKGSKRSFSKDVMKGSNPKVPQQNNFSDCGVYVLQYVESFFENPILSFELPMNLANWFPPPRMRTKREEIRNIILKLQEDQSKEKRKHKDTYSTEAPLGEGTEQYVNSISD

[3] = target: Sentrin-specific protease 7 (Homo sapiens) (UniProt Q9BQF6); assay: SENP7 protease inhibitors, retest, confirmation, biochemical, luminescence, single concentration (AID 488917); settings: recombinant SENP7, Z-RLRGG-aminoluciferin luminescence, 40 min; at 12.5 µM; active compounds read high
Sequence of Sentrin-specific protease 7 (Homo sapiens) (Q9BQF6 706-1050 limits assumed): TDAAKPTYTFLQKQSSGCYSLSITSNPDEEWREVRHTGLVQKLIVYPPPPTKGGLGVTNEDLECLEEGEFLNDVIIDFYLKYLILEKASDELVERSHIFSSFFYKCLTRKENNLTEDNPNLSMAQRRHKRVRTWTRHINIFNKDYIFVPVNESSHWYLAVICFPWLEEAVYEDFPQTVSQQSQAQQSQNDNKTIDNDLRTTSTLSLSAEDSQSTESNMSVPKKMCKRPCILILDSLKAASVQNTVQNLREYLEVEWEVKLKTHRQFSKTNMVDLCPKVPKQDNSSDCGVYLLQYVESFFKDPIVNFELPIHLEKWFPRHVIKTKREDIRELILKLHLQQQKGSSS

Caspase-3 (Homo sapiens) = Caspase-3 (Homo sapiens) (UniProt P42574); assay: caspase-3 protease inhibitors, confirmation, selectivity assay for SENP inhibitor project, biochemical, single concentration (AID 488918;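 active = mean inhibition above about 50%, limit read from the data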;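 note: plate controls were enzyme with DMSO for no effect and wells without caspase-3 for full effect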); settings: purified caspase-3, Z-DEVD-aminoluciferin luminescence, 60 min; at 12.5 µM; active compounds read high
Sequence of Caspase-3 (Homo sapiens) (P42574 28-227 limits assumed): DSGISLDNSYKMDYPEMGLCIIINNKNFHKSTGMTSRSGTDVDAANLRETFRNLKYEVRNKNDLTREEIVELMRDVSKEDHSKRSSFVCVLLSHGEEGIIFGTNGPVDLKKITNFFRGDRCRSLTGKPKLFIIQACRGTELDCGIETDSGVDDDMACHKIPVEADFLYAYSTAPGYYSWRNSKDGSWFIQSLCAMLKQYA

[4] = luciferase luminescence interference by compounds, confirmation, artefact control for SENP inhibitor project, biochemical, single concentration, SENP8 reaction pre-completed (AID 488919;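 active = mean inhibition above about 50% when retested at one dose, limit read from the data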;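 note: plate controls were DMSO wells with completed reaction for no effect and substrate without enzyme for full effect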); settings: Pre-incubated SENP8/Z-RLRGG-aminoluciferin, at 12.5 µM, active compounds read high
[5] = Apaf-1 inhibitors, single-dose retest, confirmation, biochemical, fluorescence, DEVD-Rh110, 20 µM (AID 504614;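 active = mean inhibition of at least 40% at 20 µM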;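 note: plate controls were DMSO wells for no effect and DEVD-CHO caspase inhibitor control wells for full effect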); settings: reconstituted apoptosome, caspase-3 DEVD-Rh110 fluorescence; at 20 µM; active compounds read high
[6] = Rh110 fluorescence interference by putative Apaf-1 inhibitors, confirmation, artefact control for Apaf-1 inhibitor project, biochemical, 20 µM (AID 504615;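 active = signal rise of 40% or more at 20 µM, treated as a fluorescence artifact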); settings: quenched caspase reaction, at 20 µM, active compounds read high

COc1ccc(C(=O)Nc2ccc(C3(C#N)CCCC3)cc2)cc1OC
active: inhibition [1] 93% | inhibition [2] 93.6% | inhibition [3] 101% | inhibition (Caspase-3 (Homo sapiens)) 91.9% | inhibition [4] 83.2%

CCOC(=O)c1sc(NC(=O)c2ccncc2)nc1C
inactive: inhibition [1] 0.5% | inhibition [4] 20%
active: inhibition [2] 74.8% | inhibition [3] 90.8% | inhibition (Caspase-3 (Homo sapiens)) 84.4%

CCN1CC=C2C(C#N)=C(N)C(C#N)(C#N)[C@H](c3ccoc3)[C@H]2C1
inactive: inhibition [1] -12.3% | inhibition [2] -5.5% | inhibition [3] -13.6% | inhibition (Caspase-3 (Homo sapiens)) 1.7% | inhibition [4] -10.5%

O=c1[nH]c(CCl)nc2cc(-c3ccc(Cl)cc3)sc12
inactive: inhibition [1] 25.3% | inhibition [2] 45.5% | inhibition [3] 19.6% | inhibition (Caspase-3 (Homo sapiens)) 28.2% | inhibition [4] 9.5%

COc1cc(NC(=O)COC(=O)c2ccc([N+](=O)[O-])s2)cc(OC)c1OC
inactive: inhibition [3] 45.8% | inhibition (Caspase-3 (Homo sapiens)) 18.4% | inhibition [4] 0.3%
active: inhibition [1] 79.5% | inhibition [2] 86.7%

Cc1cccc(NC(=O)COc2ccc(Br)cc2C)n1
inactive: inhibition [1] 1% | inhibition [2] 50% | inhibition [3] 7.4% | inhibition (Caspase-3 (Homo sapiens)) 20.8% | inhibition [4] 11.1%

COc1ccc(C(=O)Nc2ccc(F)cc2F)cc1
active: inhibition [2] 60.2% | inhibition [3] 87.6% | inhibition (Caspase-3 (Homo sapiens)) 87.1% | inhibition [4] 67.9%
inactive: inhibition [1] -4.2%

Cc1cc(NC(=O)c2ccc(F)cc2)ccc1NC(=O)c1ccco1
inactive: inhibition [4] 14.8%
active: inhibition [1] 78.9% | inhibition [2] 73.5% | inhibition [3] 93% | inhibition (Caspase-3 (Homo sapiens)) 88.6%

COc1ccc(CNC(=O)COc2ccccc2C(=O)c2cnn(-c3ccccc3)c2)cc1OC
active: inhibition [1] 77.7% | inhibition [2] 76.1% | inhibition [3] 89.2% | inhibition (Caspase-3 (Homo sapiens)) 61.9% | inhibition [4] 65.5%

Cc1ccc(F)c(NC(=O)CCc2ccccc2)c1
inactive: inhibition [1] 36.4% | inhibition [2] 30.4% | inhibition [4] 44.8%
active: inhibition [3] 68.6% | inhibition (Caspase-3 (Homo sapiens)) 60.7%

CCC(=O)NC(Nc1cc(C)ccn1)(C(F)(F)F)C(F)(F)F
inactive: inhibition [1] -4.5% | inhibition [2] -2.4% | inhibition [3] -0.5% | inhibition (Caspase-3 (Homo sapiens)) 8.4% | inhibition [4] 4.2%

COc1cccc(C(=O)c2cc3ccc(O)cc3oc2=O)c1
active: inhibition [1] 98.7% | inhibition [2] 100% | inhibition [3] 103% | inhibition (Caspase-3 (Homo sapiens)) 98.7% | inhibition [4] 98%

c1ccc(-c2cc(-c3ccccc3)[nH]n2)cc1
active: inhibition [1] 69.7% | inhibition [2] 64.5% | inhibition [3] 85.8% | inhibition [4] 71.4%
inactive: inhibition (Caspase-3 (Homo sapiens)) 38%

O=C(Nc1nnc(C2CC2)s1)c1ccccn1
inactive: inhibition [1] 49.3% | inhibition [2] 49.2%
active: inhibition [3] 82.6% | inhibition (Caspase-3 (Homo sapiens)) 83.6% | inhibition [4] 59.4%

N/C(=N\OC(=O)CCC1CCCCC1)c1ccccn1
inactive: inhibition [4] 43.5%
active: inhibition [1] 88.5% | inhibition [2] 88.3% | inhibition [3] 98.2% | inhibition (Caspase-3 (Homo sapiens)) 90.7%

CCC(=O)Nc1ccc(C(=O)Nc2cccc(OC)c2)cc1
inactive: inhibition [1] 42.4% | inhibition [2] 39%
active: inhibition [3] 71.9% | inhibition (Caspase-3 (Homo sapiens)) 69.1% | inhibition [4] 52.9%

O=[N+]([O-])c1ccccc1N/N=C1\CCc2ccccc21
inactive: inhibition [1] -9.3% | inhibition [2] -5.8% | inhibition [3] -10.4% | inhibition (Caspase-3 (Homo sapiens)) 0.7% | inhibition [4] -0.8%

O=C(Nc1ccccc1Cl)Nc1cccc2cccnc12
active: inhibition [3] 75.2%
inactive: inhibition [1] 35.6% | inhibition [2] 37.2% | inhibition (Caspase-3 (Homo sapiens)) 25.9% | inhibition [4] 32.6%

O=c1[nH]c(/C=C/c2cccc(Br)c2)nc2ccccc12
inactive: inhibition [1] 2.7% | inhibition [2] 1.4% | inhibition [3] 12.3% | inhibition (Caspase-3 (Homo sapiens)) 17.6% | inhibition [4] 1%

O=C(NCc1ccccn1)c1c(O)c2c([nH]c1=O)CCCC2
inactive: inhibition [1] -0.6% | inhibition [2] 0.3% | inhibition [3] -5.1% | inhibition (Caspase-3 (Homo sapiens)) -3.9% | inhibition [4] -3.1%

Cc1c(Cl)cccc1NC(=O)Nc1ccc(C(=O)N2CCCC2)cc1
active: inhibition [3] 77.1% | inhibition (Caspase-3 (Homo sapiens)) 60.3%
inactive: inhibition [1] 20.5% | inhibition [2] 43% | inhibition [4] 11.4%

COc1ccccc1NC(=O)c1ccc(N2CC3CC(C2)c2cccc(=O)n2C3)c(NC(=O)c2cccnc2)c1 (configuration not stated)
inactive: inhibition [1] 8.2% | inhibition [2] 5.2% | inhibition [3] 12.1% | inhibition (Caspase-3 (Homo sapiens)) 8.9% | inhibition [4] 3.7%

O=C(N/N=C/c1cccnc1)c1cc2ccccc2cc1O
inactive: inhibition [1] 25.3% | inhibition [2] 22.6%
active: inhibition [3] 72.3% | inhibition (Caspase-3 (Homo sapiens)) 61.6% | inhibition [4] 53.8%

Cc1ccc(/C=N/NC(=O)c2cc3ccccc3cc2O)o1
active: inhibition [1] 67% | inhibition [2] 65.9% | inhibition [3] 89.2% | inhibition (Caspase-3 (Homo sapiens)) 76.8% | inhibition [4] 77.6%

O=C(Cn1ccc([N+](=O)[O-])n1)NCc1cccs1
inactive: inhibition [1] -12.3% | inhibition [2] -5.9% | inhibition [3] -4.5% | inhibition (Caspase-3 (Homo sapiens)) -1.1% | inhibition [4] -8.7%

CCn1nccc1C(=O)Nc1ccc(Cl)c(Cl)c1
inactive: inhibition (Caspase-3 (Homo sapiens)) 35.5%
active: inhibition [1] 61.1% | inhibition [2] 57.7% | inhibition [3] 80.6% | inhibition [4] 66.5%

Cc1cccc(Nc2nc(-c3ccccc3)cs2)n1
inactive: inhibition [1] -7.1% | inhibition [4] 49.5%
active: inhibition [2] 91.5% | inhibition [3] 99.9% | inhibition (Caspase-3 (Homo sapiens)) 67.1%

Fc1ccccc1-c1cc2cc3c(cc2cn1)OCO3
active: inhibition [2] 79.9% | inhibition [3] 79.1% | inhibition (Caspase-3 (Homo sapiens)) 51.6%
inactive: inhibition [1] 49.5% | inhibition [4] 7.4%

O=C(Nc1ccccc1F)c1ccc2c(c1)OCO2
active: inhibition [1] 72% | inhibition [2] 66.7% | inhibition [3] 90.9% | inhibition (Caspase-3 (Homo sapiens)) 89.4% | inhibition [4] 69.1%

O=C(NC(=O)c1ccccc1)Nc1ccccc1O
active: inhibition [3] 69.7% | inhibition (Caspase-3 (Homo sapiens)) 73.3%
inactive: inhibition [1] -10% | inhibition [2] 6.3% | inhibition [4] 23.8%

O=C(c1ccc(CSc2ccccc2)cc1)N1CCCCCC1
active: inhibition [1] 57.5% | inhibition [2] 57% | inhibition [3] 80% | inhibition (Caspase-3 (Homo sapiens)) 54.3% | inhibition [4] 65.5%

O=c1c2c(nc3cc(-c4cccc(Cl)c4)[nH]n13)CCCC2
inactive: inhibition [1] -9.4% | inhibition [2] 0% | inhibition [3] 21.5% | inhibition (Caspase-3 (Homo sapiens)) 41.6% | inhibition [4] -4.6%

N#Cc1c(N2CCCCC2)nc(N)c2c(N)nc(SCC(=O)O)cc12
inactive: inhibition [1] 11.2% | inhibition (Caspase-3 (Homo sapiens)) 0.8% | inhibition [4] -0.2% | inhibition [5] 31.3% | activation (fluorescence interference) [6] 7.18%
active: inhibition [2] 72.6% | inhibition [3] 61.9%

O=C(O)c1ccc2c3c(cccc13)C(=O)N(OS(=O)(=O)c1ccccc1)C2=O
active: inhibition [3] 68.5% | inhibition [4] 53.8%
inactive: inhibition [1] 36.6% | inhibition [2] 29.2% | inhibition (Caspase-3 (Homo sapiens)) 10.4%

c1ccc(-c2noc(-c3cccs3)n2)nc1
active: inhibition [1] 90% | inhibition [2] 91.3% | inhibition [3] 98.9% | inhibition (Caspase-3 (Homo sapiens)) 95.4% | inhibition [4] 90.1%

COc1ccc(-n2ncc3c(SCC(=O)NNC(C)=O)ncnc32)cc1
inactive: inhibition [1] 11.5% | inhibition [2] 48.8% | inhibition [3] 11.2% | inhibition [4] 5.9%
active: inhibition (Caspase-3 (Homo sapiens)) 51.3%

Cc1ccc(OC(=O)c2cc3ccccc3o2)cc1
inactive: inhibition (Caspase-3 (Homo sapiens)) 46.9%
active: inhibition [1] 50.7% | inhibition [2] 51.4% | inhibition [3] 90.8% | inhibition [4] 64.7%

FC(F)(F)c1ccnc(Oc2ccc(C3=NCCS3)cc2)c1
inactive: inhibition [1] 36.3% | inhibition [2] 42.8% | inhibition (Caspase-3 (Homo sapiens)) 29.9% | inhibition [4] 17%
active: inhibition [3] 53.1%

C/C(=N\NC(=O)c1ccc(C)cc1)C1C(=O)c2ccccc2C1=O
active: inhibition [1] 92.6% | inhibition [2] 93.5% | inhibition [3] 100% | inhibition (Caspase-3 (Homo sapiens)) 92.7% | inhibition [4] 94.1%

COc1ccc(Cc2nnc(SCC(=O)c3cccc([N+](=O)[O-])c3)n2C)cc1
inactive: inhibition [1] -3.9% | inhibition [2] 1.7% | inhibition [3] 6.9% | inhibition (Caspase-3 (Homo sapiens)) 4.6% | inhibition [4] -2.3%

O=C(COc1ccc2oc3c(c2c1)CCCC3)Nc1ccccn1
inactive: inhibition [1] 4.9% | inhibition [2] 12.8% | inhibition [3] 11.9% | inhibition (Caspase-3 (Homo sapiens)) 24.7% | inhibition [4] 4.6%

O=C(O)/C=C/C(=O)NNc1ccc([N+](=O)[O-])cc1
active: inhibition [1] 67.5% | inhibition [2] 65.4% | inhibition [3] 92.5% | inhibition (Caspase-3 (Homo sapiens)) 88.6% | inhibition [4] 79.3%

Cc1cccc(NS(=O)(=O)c2cccc(C(=O)NNC(=O)c3ccccc3O)c2)c1
active: inhibition [2] 54.5% | inhibition [3] 75.5% | inhibition (Caspase-3 (Homo sapiens)) 56.8%
inactive: inhibition [1] 26.9% | inhibition [4] 49.9%

CC1=CC(=C(C#N)c2nc3ccccc3s2)C=C(C)N1c1ccc(F)cc1F
inactive: inhibition [1] 12.4% | inhibition [2] 19% | inhibition [3] -0.4% | inhibition (Caspase-3 (Homo sapiens)) -3.2% | inhibition [4] -9.8%

O=C(OCC(=O)N1CCN(c2ccccc2)CC1)c1ccc([N+](=O)[O-])s1
active: inhibition [1] 64.2% | inhibition [2] 80.9%
inactive: inhibition [3] 25.4% | inhibition (Caspase-3 (Homo sapiens)) 8.3% | inhibition [4] -3.3%

CC(=O)Oc1ccc2c(c1)C(=O)c1ccccc1C2=O
active: inhibition [3] 67.4% | inhibition (Caspase-3 (Homo sapiens)) 57.6%
inactive: inhibition [1] 38.1% | inhibition [2] 43.9% | inhibition [4] 25.6%

O=C(Nc1cc2ccccc2oc1=O)C1CCCCC1
inactive: inhibition [1] 8.2% | inhibition [2] 4.9% | inhibition [3] 19.1% | inhibition (Caspase-3 (Homo sapiens)) 20.1% | inhibition [4] 3.7%

CNc1nc(Nc2ccc(C)c(Cl)c2)nc(N)c1[N+](=O)[O-]
active: inhibition [1] 97.8% | inhibition [2] 98.7% | inhibition [3] 103% | inhibition (Caspase-3 (Homo sapiens)) 96.9%
inactive: inhibition [4] 18.3%

COc1cccc(C(=O)Nc2ccc(NC(=O)c3ccco3)cn2)c1
active: inhibition [1] 53.1% | inhibition [2] 51% | inhibition [3] 82.4% | inhibition (Caspase-3 (Homo sapiens)) 76.1% | inhibition [4] 62.4%
